Bioassay records deposited in PubChem BioAssay by several laboratories.
NR3A LBD binder: binders of NR3A ligand-binding domain, primary screen, biophysical, differential scanning fluorimetry, uHTS. Glutamate receptor ionotropic, NMDA 3A (GRIN3A) ligand-binding domain. NR3A LBD differential scanning fluorimetry, Tm shift; 0% = protein alone, 100% = glycine-bound protein. Tm shift relative to glycine control, % at 25 µM. actives 2.5% (n = 340,000). AID 1259313, 2017;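 active = melting temperature shift of at least 10% of the positive control shift, at one fixed dose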
SMARCA2 act: SMARCA2 (BRM) function activators, primary screen, cell-based, luminescence, high throughput. MG213 cells, MMTV-luciferase reporter, dexamethasone, overnight. activation, % at 9.1 µM. actives 1% (n = 370,000); in the data active = activation above about 7.8%;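 note: 0% = vehicle wells and 100% = reference activator wells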
Vif imaging: HIV Vif self-association inhibitors, primary screen, imaging, HEK293T, single point; HEK293T cells, Vif self-association by quenched fluorescence, 24 h; inhibition, % at 7.49 µM; actives 0.35% (n = 340,000); AID 602346, 2012; in the data active = inhibition above about 50%, passing the limit was not always enough; inconclusive = no clear call, values can overlap the other calls; inactive = below about 31%
SKN-1 inh: suppressors of acrylamide-induced Pgst-4::GFP reporter in worms, primary screen, SKN-1 inhibitor project, whole organism, uHTS, GFP/RFP fluorescence ratio, strain VP596 | C. elegans VP596 Pgst-4::GFP/RFP ratio, 24 h | AID 624304, 2012 | inhibition, % at 21.8 µM | actives 0.49% (n = 360,000);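 active = interference check ratio from 0.5 to 1.5 plus GFP to RFP signal ratio inhibition reaching or exceeding a fixed threshold, cut at about 30% in these data, passing the limit was not always enough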
NadD inh: inhibitors of S. aureus NadD, primary screen, biochemical, colorimetric, uHTS; inhibition, % at 20 µM; Nicotinate-nucleotide adenylyltransferase NadD (Staphylococcus aureus N315); actives 0.78% (n = 360,000); AID 602399, 2012; purified NadD enzyme, colorimetric absorbance read-out; in the data active = inhibition above about 26%
esBAF inh: Bmi1 luciferase reporter increase in mESCs, primary screen, esBAF inhibitor project, mouse ES cells, Bmi1 luciferase knock-in, single point. reporter increase, % at 12.5 µM. 24 h; 100% = twice the neutral-well signal. AID 602393, 2012. actives 2% (n = 350,000); in the data active = activation above about 40%; inconclusive = no clear call, values can overlap the other calls;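 note: 0% = median of the plate's neutral control wells and 100% = double that signal; a rise in the Bmi1 reporter signal indicates esBAF inhibition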
* marks the source's active call; other numbers are inactive results; u = inconclusive; x = no result given. An excerpt weighted towards active compounds, which were near 5.2% of everything screened.

SMILES	NR3A LBD binder	SMARCA2 act	Vif imaging	SKN-1 inh	NadD inh	esBAF inh
CCOc1ccc(-n2nnc3c(=O)n(CC(=O)N4CCCc5ccccc54)cnc32)cc1	15*	-1	-5	-15	3	0
CCCC(=O)Nc1ccc(Oc2ccc(NC(=O)CCC)cc2)cc1	-1	-2	-12	8	1	-3
Cc1cc2ccccc2n1CCNC(=O)C1CCCC1	2	0	-7	38*	3	x
CCOc1cc(S(=O)(=O)NC2CCCC2)ccc1Cl	-2	1	-6	7	-6	-4
O=C1C=CC(=O)c2c(O)c(N3CCN(CCOCCO)CC3)c(Br)c(O)c21	-7	5	72*	47*	62*	x
O=[N+]([O-])c1cccn2cc(-c3ccc(Br)cc3)nc12	4	-2	-4	-14	-4	58*
CC(C)Cc1cc(C(=O)N2N=C(C(F)F)CC2(O)C(F)F)c2ccccc2n1 (centres undefined)	-4	0	9	-18	-2	0
CCOC(=O)c1c(C)oc2c1c1c(c3ccccc32)OCN(CCCC(=O)O)C1	2	4	-7	4	7	51*
O=C(N[C@@H]1CC[C@@H](CCNS(=O)(=O)c2ccc(F)cc2)O[C@H]1CO)C1CC1	x	x	x	x	x	2
Nc1cc(N)cc(-c2nc3ccccc3[nH]2)c1	-3	-2	10	6	-1	14
Cc1nc(N2CCC(C)CC2)c2c(C)c(C(=O)Nc3ccc4c(c3)OCCO4)sc2n1	-3	7	0	11	22	5
Cc1coc2c1C(=O)C(=O)c1c-2ccc2c1CCCC2(C)C	-10	1	-5	-1	33*	34
N#Cc1ccc(-c2cccnc2)nc1SCC(=O)c1ccccc1	2	3	173*	58	-5	63*
O=C(Nc1cccc(Cl)c1)c1cccc(Oc2ccc([N+](=O)[O-])cc2Cl)c1	8	-6	-28	-1	3	-2
c1coc(CSc2ncnc3c2oc2ccccc23)c1	6	4	-2	11	-9	56*
C[C@@H]1CN([C@H](C)CO)C(=O)c2cccc(NC(=O)Nc3ccc4c(c3)OCO4)c2O[C@H]1CN(C)Cc1ccncc1	x	x	x	x	x	22
O=C(C[C@@H]1C[C@H]2c3cc(NC(=O)Nc4ccc(C(F)(F)F)cc4)ccc3O[C@H]2[C@@H](CO)O1)NCc1cccnc1	x	x	x	x	x	-2
Cn1nc(CC(=O)NCc2ccc(C(F)(F)F)cc2)c2ccccc2c1=O	-4	-4	-16	-23	-7	-8
COc1ccc(S(=O)(=O)N(C)C[C@H]2OCCCC[C@@H](C)Oc3ccc(NC(=O)CCC(F)(F)F)cc3C(=O)N([C@H](C)CO)C[C@H]2C)cc1	x	x	x	x	x	5
NC(=O)CN1CCN(CCN2C(=O)c3cccc4cccc(c34)C2=O)CC1	7	1	-1	-15	-3	1
CCCNC(=O)N1C[C@@H](O)COC[C@H]2O[C@@H](CC(=O)N3CCCCC3)CC[C@@H]21	x	x	x	x	x	2
O=[N+]([O-])c1cccc2ccc(/C=C/c3cccc(Br)c3)nc12	23*	0	-2	22	6	x
Cc1ccc(NC(=O)CSc2ccc(C(N)=O)cc2[N+](=O)[O-])cc1	25*	3	18	5	4	38
Cc1cccc(Nc2cc(C)c3c(O)cccc3n2)c1C	-6	-2	-30	6	9	60*
NC(c1csc(Nc2ccc(C(=O)c3ccccc3)cc2)n1)C1CCCCC1 (centres undefined)	x	-4	65*	-6	11	4
SMILES	NR3A LBD binder	SMARCA2 act	Vif imaging	SKN-1 inh	NadD inh	esBAF inh
CNC[C@H]1Oc2ccc(NC(=O)Cn3cnnn3)cc2C(=O)N([C@@H](C)CO)C[C@@H]1C	x	x	x	x	x	-1
CC(=O)C1=C(NC(=O)c2ccc(F)cc2)CC2C1C2(C)C (centres undefined)	3	-2	-1	12	-1	9
C=CCn1c2ccccc2c2nnc(SCCN3CCCCC3)nc21	2	1	0	12	-3	-8
Cn1c(=O)n(CCOc2ccccc2Cl)c2ccccc21	-6	5	3	5	-1	78*
Cc1nc(-c2ccccc2)sc1C(=O)Nc1ccc(S(N)(=O)=O)cc1	12*	-3	x	11	-2	8
COc1cccc(NC(=O)Nc2ccc3c(c2)nc(C)n3C)c1	-1	5	16	4	2	-26
CCOc1ccc2nc(N/C(N)=N/C(=S)Nc3cccc(C)c3)nc(C)c2c1	23*	-1	5	10	19	3
CC(=O)c1sc2nc(-c3cccs3)ccc2c1N	22*	1	28	27	19	65*
CC(O)CN(C)CC/C=C1/c2ccccc2CSc2ccccc21 (centres undefined)	-6	-3	86*	9	-7	x
Cc1ccccc1S(=O)(=O)NCC[C@@H]1CC[C@H](NC(=O)C2CCCC2)[C@@H](CO)O1	x	x	x	x	x	2
CC(C)(O)C#Cc1cccc(-c2nc(C(=O)N3CCN(Cc4ccccc4)CC3)cc3c2[C@@H](CCO)N(S(=O)C(C)(C)C)C3)c1 (some centres undefined)	x	x	x	x	x	-2
CCn1cnc2cc(NC(=O)c3ccc(C)cc3)ccc21	-2	7.9*	21	14	-7	21
Cc1cccc(-n2ncc3c(NCc4ccccn4)ncnc32)c1	-2	4	-14	20	0	53*
CCNC(=O)C[C@@H]1CC[C@@H]2[C@H](COC[C@H](O)CN2C(=O)Nc2ccc3c(c2)OCO3)O1	x	x	x	x	x	44*
CC1CCN(C2=C(NS(=O)(=O)c3ccccc3)C(=O)c3ccccc3C2=O)CC1	1	7.8*	-2	14	-6	x
C[C@H]1CN([C@@H](C)CO)C(=O)c2cccc(NS(C)(=O)=O)c2O[C@@H]1CN(C)C(=O)Nc1cccc2ccccc12	x	x	x	x	x	-3
CCCC(=NCC(=O)O)C1=C(O)C(C(=O)OC)C(C)(C)CC1=O (centres undefined)	25*	1	13	-11	1	3
Cc1ccsc1C(=O)OCC(=O)Nc1sccc1C(N)=O	0	3	-8	-6	-7	88*
O=C(Cc1ccncc1)NCC[C@@H]1CC[C@H](NC(=O)C2CCC2)[C@@H](CO)O1	x	x	x	x	x	4
COc1cc(-c2cnc3c(NC=O)cc(-c4ccc(S(C)(=O)=O)cc4)cn23)cc(OC)c1OC	x	-4	35	23	0	2
CCCc1cc(-c2nc(-c3ccc(Br)cc3)cs2)ccn1	-10	-1	-14	19	5	x
CCN(CC)c1ccc(-c2nn3c(-c4n[nH]c5c4CCC5)nnc3s2)cc1	-5	-1	18	2	54*	-17
